PubChem BioAssay AID1159580 (chemical genetic matrix, 2015)
The campaign covered roughly 5,500 compounds. About 2,000 (36%) were called active. Not shown: some 18% with an inconclusive outcome. Cut-off read from the data, not from the text of the source: active = normalized growth mostly below about 0.91 (no sharp cut-off); inconclusive = no clear call, values can overlap the other calls; inactive = mostly above about 0.92. Some of the results follow.

Experiment: chemical genetic growth profiling, strain panel (AID 1159580);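 note: tested at 20 µM; growth read once vehicle control cultures reached saturation at 30 °C; 1 = growth at the plate median or of vehicle wells; lower values mean less growth of the strain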
Details: growth OD

Measured: normalized growth

CC(=O)Nc1cccc(O)c1
inactive: S. cerevisiae deletion strains, locus YJL187C, strain SWE1, hits give low values 1.02 | S. cerevisiae deletion strains, locus YJR043C, strain POL32, hits give low values 0.999 | S. cerevisiae deletion strains, locus YJR075W, strain HOC1, hits give low values 1.01 | S. cerevisiae deletion strains, locus YKL009W, strain mrt4, hits give low values 0.973 | S. cerevisiae deletion strains, locus YKL068W, hits give low values 0.989 | S. cerevisiae deletion strains, locus YKL085W, strain MDH1 (second series), hits give low values 1.01 | S. cerevisiae deletion strains, locus YKL085W, strain MDH1, hits give low values 1.01 | S. cerevisiae deletion strains, locus YKL160W, strain elf1, hits give low values 1.05 | S. cerevisiae deletion strains, locus YKL190W, strain CNB1, hits give low values 1 | S. cerevisiae deletion strains, locus YKR001C, strain vps1, hits give low values 0.991 | S. cerevisiae deletion strains, locus YKR026C, strain gcn3, hits give low values 1.01 | S. cerevisiae deletion strains, locus YKR091W, strain srl3, hits give low values 1.01 | S. cerevisiae deletion strains, locus YLL001W, strain dnm1, hits give low values 0.995 | S. cerevisiae deletion strains, locus YLL026W, hits give low values 1.03 | S. cerevisiae deletion strains, locus YLL041C, strain sdh2, hits give low values 1.03 | S. cerevisiae deletion strains, locus YLR027C, strain aat2, hits give low values 1.01 | S. cerevisiae deletion strains, locus YLR039C, strain RIC1, hits give low values 1 | S. cerevisiae deletion strains, locus YLR058C, strain SHM2, hits give low values 1.01 | S. cerevisiae deletion strains, locus YLR102C, strain apc9, hits give low values 1.01 | S. cerevisiae deletion strains, locus YLR221C, strain rsa3, hits give low values 0.972 | S. cerevisiae deletion strains, locus YLR258W, strain gsy2, hits give low values 1.04 | S. cerevisiae deletion strains, locus YLR262C, strain YPT6 (second series), hits give low values 1.01 | S. cerevisiae deletion strains, locus YLR262C, strain YPT6, hits give low values 1.02 | S. cerevisiae deletion strains, locus YLR268W, strain sec22, hits give low values 0.986 | S. cerevisiae deletion strains, locus YLR320W, strain mms22, hits give low values 0.957 | S. cerevisiae deletion strains, locus YLR330W, strain CHS5, hits give low values 1.01 | S. cerevisiae deletion strains, locus YLR342W, strain FKS1 (second series), hits give low values 1 | S. cerevisiae deletion strains, locus YLR342W, strain FKS1, hits give low values 1.04 | S. cerevisiae deletion strains, locus YLR357W, strain rsc2, hits give low values 1.04 | S. cerevisiae deletion strains, locus YLR370C, strain arc18, hits give low values 1.03 | S. cerevisiae deletion strains, locus YLR371W, strain rom2, hits give low values 0.999 | S. cerevisiae deletion strains, locus YLR384C, strain iki3, hits give low values 1.02 | S. cerevisiae deletion strains, locus YLR418C, strain cdc73, hits give low values 0.996 | S. cerevisiae deletion strains, locus YML016C, strain PPZ1, hits give low values 1.01 | S. cerevisiae deletion strains, locus YML032C, strain rad52, hits give low values 0.995 | S. cerevisiae deletion strains, locus YML120C, strain ndi1, hits give low values 0.972 | S. cerevisiae deletion strains, locus YML124C, strain tub3, hits give low values 0.986 | S. cerevisiae deletion strains, locus YMR058W, strain fet3, hits give low values 1.02 | S. cerevisiae deletion strains, locus YMR078C, strain ctf18, hits give low values 0.989 | S. cerevisiae deletion strains, locus YMR125W, strain sto1, hits give low values 1.03 | S. cerevisiae deletion strains, locus YMR129W, hits give low values 0.998 | S. cerevisiae deletion strains, locus YMR205C, strain PFK2, hits give low values 0.991 | S. cerevisiae deletion strains, locus YMR223W, strain ubp8, hits give low values 1 | S. cerevisiae deletion strains, locus YMR231W, strain pep5, hits give low values 1 | S. cerevisiae deletion strains, locus YMR263W, strain SAP30, hits give low values 1.01 | S. cerevisiae deletion strains, locus YMR307W, strain GAS1, hits give low values 1 | S. cerevisiae deletion strains, locus YNL067W, strain RPL9B, hits give low values 1.01 | S. cerevisiae deletion strains, locus YNL071W, strain lat1, hits give low values 1.01 | S. cerevisiae deletion strains, locus YNL153C, strain GIM3, hits give low values 1.02 | S. cerevisiae deletion strains, locus YNL209W, strain ssb2, hits give low values 1.02 | S. cerevisiae deletion strains, locus YNL233W, strain BNI4, hits give low values 1.02 | S. cerevisiae deletion strains, locus YNL248C, strain rpa49, hits give low values 1.07 | S. cerevisiae deletion strains, locus YNL250W, strain rad50, hits give low values 0.995 | S. cerevisiae deletion strains, locus YNL271C, strain bni1, hits give low values 0.993 | S. cerevisiae deletion strains, locus YNL298W, strain CLA4, hits give low values 0.978 | S. cerevisiae deletion strains, locus YNL307C, strain MCK1, hits give low values 1.01 | S. cerevisiae deletion strains, locus YNL322C, strain KRE1 (second series), hits give low values 1.05 | S. cerevisiae deletion strains, locus YNL322C, strain KRE1, hits give low values 1 | S. cerevisiae deletion strains, locus YNR049C, strain mso1, hits give low values 1.01 | S. cerevisiae deletion strains, locus YNR052C, strain pop2, hits give low values 1 | S. cerevisiae deletion strains, locus YOL006C, strain TOP1, hits give low values 1.03 | S. cerevisiae deletion strains, locus YOL012C, strain htz1 0.695 | S. cerevisiae deletion strains, locus YOL147C, strain pex11, hits give low values 0.99 | S. cerevisiae deletion strains, locus YOR001W, strain rrp6, hits give low values 0.952 | S. cerevisiae deletion strains, locus YOR061W, strain CKA2, hits give low values 1 | S. cerevisiae deletion strains, locus YOR069W, strain VPS5, hits give low values 1 | S. cerevisiae deletion strains, locus YOR070C, strain gyp1, hits give low values 1.02 | S. cerevisiae deletion strains, locus YOR080W, strain dia2, hits give low values 1.02 | S. cerevisiae deletion strains, locus YOR083W, strain WHI5, hits give low values 0.997 | S. cerevisiae deletion strains, locus YOR106W, strain vam3, hits give low values 1.05 | S. cerevisiae deletion strains, locus YOR136W, strain idh2, hits give low values 0.995 | S. cerevisiae deletion strains, locus YOR144C, strain elg1, hits give low values 0.993 | S. cerevisiae deletion strains, locus YOR184W, strain ser1, hits give low values 1 | S. cerevisiae deletion strains, locus YOR265W, strain rbl2, hits give low values 1.01 | S. cerevisiae deletion strains, locus YOR270C, strain vph1, hits give low values 1.05 | S. cerevisiae deletion strains, locus YOR290C, strain snf2, hits give low values 1.05 | S. cerevisiae deletion strains, locus YOR316C, strain cot1, hits give low values 0.991 | S. cerevisiae deletion strains, locus YPL051W, strain arl3, hits give low values 1.04 | S. cerevisiae deletion strains, locus YPL055C, strain LGE1, hits give low values 1.01 | S. cerevisiae deletion strains, locus YPL078C, strain atp4, hits give low values 1.04 | S. cerevisiae deletion strains, locus YPL106C, strain sse1, hits give low values 1.01 | S. cerevisiae deletion strains, locus YPL240C, strain hsp82, hits give low values 1.01 | S. cerevisiae deletion strains, locus YPR119W, strain clb2, hits give low values 1 | S. cerevisiae deletion strains, locus YPR141C, strain kar3, hits give low values 0.98 | S. cerevisiae deletion strains, locus YPR163C, strain tif3, hits give low values 0.988 | S. cerevisiae deletion strains, locus YPR167C, strain met16, hits give low values 0.997 | S. cerevisiae deletion strains, strain wtn01, hits give low values 0.995 | S. cerevisiae strains, strain wild type, hits give low values 1.01
